Records with an inconclusive call do not appear. The call rests on the fitted dose curve; in most records, active means well fitted curve in either direction with a large enough effect (not every such curve was filed as active); inconclusive means small, poorly fitted or top-dose-only effect, or another doubt; inactive means flat fitted curve, though single readings scatter.
Assay: NFAT Signaling Pathway (AID 444);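 further: carbachol stimulus at about its EC50 of 1 µM final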
Details: Jurkat NFAT-bla M1, carbachol, beta-lactamase ratio, 5 h; at 7.69 µM (top of the series) unless noted
How it was run: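 Jurkat cells with NFAT-driven β-lactamase reporter and co-expressed M1 receptor, stimulated with carbachol (final 1 uM, ~EC50), compound titration, 5 h at 37 °C. CCF4 loaded 1 h at RT; 460/530 nm ratio gave %activity and AC50.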
On the % scale 0 is the no-effect control and ±100 the full control effect.

Activity change, negative = inhibition, inactive:
O=C1c2cccc([N+](=O)[O-])c2C(=O)N1c1ncn[nH]1 7.45%
O=C1c2ccccc2C(=O)c2c1ccc(N1C(=O)c3ccccc3C1=O)c2-c1c(N2C(=O)c3ccccc3C2=O)ccc2c1C(=O)c1ccccc1C2=O -22.9%
Cc1ccc(S(=O)(=O)OCC(=O)O)cc1 4.54%
O=c1[nH]c(SCc2ccccc2[N+](=O)[O-])nc2nc[nH]c12 13.2%
CC1(C)N=C(N)N=C(N)N1c1cccc(OCc2cccc(N)c2)c1 -27.5%
Cc1[nH]c(N)nc(=S)c1CCCNc1ccccc1 3.26%
FC(F)(F)c1nc2nc(Cl)c(Cl)nc2n1CCCN1CCOCC1 -3.79%
CN(C)Cc1c[nH]c2nc[nH]c(=O)c12 -5.56%
Cc1cc(N2CCOCC2)nc2ccc(Cc3ccc4nc(N5CCOCC5)cc(C)c4c3)cc12 -6.47%
NS(=O)(=O)c1cc(C(=O)O)c(Cl)c([N+](=O)[O-])c1Cl 18.5%
C[C@H](C(=O)c1ccncc1)c1ccccn1 -8.81%
CC(C)(C)c1ccc(-c2nnc(SCc3ccc(Cl)cc3)n2-c2cccc(C(F)(F)F)c2)cc1 -23.1%
c1ccc2sc(SCN(C3CCCCC3)C3CCCCC3)nc2c1 -7.96%
CC(C)(C)c1ccc(O)c(CN(Cc2cc(C(C)(C)C)ccc2O)C2CCCCC2)c1 -3.2%
C[N@@+]1(CC[N@@+]2(C)CCC[C@H]2c2cccnc2)CCC[C@@H]1c1cccnc1 -16.4%
CN(Cc1cc(Br)cc(Br)c1O)Cc1c(O)ccc2ccccc12 -25.5%
CN(C)CN1CSC(=S)N(CN(C)C)C1 1.69%
CN(C)c1ncnc2c1ncn2CCn1cnc2c(N(C)C)ncnc21 7.13%
O=S1(=O)CCN(c2ccccc2CC(c2c[nH]c3ccccc23)c2c[nH]c3ccccc23)CC1 -27.4%
Clc1ccc(CSC2=NCCN2)cc1Cl -19.4%
Cn1c(=O)c(CCc2ccccc2)nc2cnc(N3CCNCC3)nc21 8.46%
c1ccc(CO[C@H]2NCCN2Cc2ccccc2)cc1 9.93%
O=C(O)c1ccccc1-c1ccccc1C(=O)Nc1ccc2c(c1)[nH]c(=O)c1ccccc12 1.08%
COCCn1c(=O)c(-c2cc(F)cc(F)c2)nc2cnc(Oc3ccc(OC)cc3)nc21 0.515%
O=c1c(-c2ccccc2)nc2cnc(Oc3ccccc3)nc2n1C1CC1 2.32%
CN1CCN(CN2C(=O)C3C4C=CC(C3C2=O)C2C3C(=O)N(CN5CCN(C)CC5)C(=O)C3C42)CC1 (stereo not given) 4.36%
NC[C@@H](O)CSCc1ccc(Cl)cc1 21.3%
CC(=O)[C@H](C(=N)C#N)C(=O)Nc1ccccc1 -3.12%
Cc1cc(Cl)ccc1Nc1sc(C(=O)c2cc3cc(Cl)ccc3o2)c(N)c1C#N 14.9%
CC(C)[C@@H]1O[C@H](/C=C\c2ccccc2)OCC1(C)C 26.7%
C[C@@H](C(=O)O)/C(=C/c1ccc2c(c1)OCO2)C(=O)O 1.64%
c1nnc(NCNc2nncs2)s1 7.13%
S[C@@H]1CCCN(Cc2ccccc2)C1 -16.1%
NC(=O)N[C@H](CC(=O)O)C(=O)O 0.469%
CC(=O)n1c(COS(C)(=O)=O)nc2ccccc21 8.51%
c1ccc(CCN2CCN=C2Cc2ccccc2)cc1 -21.9%
NNC(=O)CCSc1ccccc1 10.9%
O=C(O)CSc1n[nH]c(=O)[nH]c1=O 5.38%
Cc1ccc(CSC(N)=Nc2ccccc2)cc1C -3.46%
c1cncc(CNCc2cccnc2)c1 2.26%

Source: PubChem BioAssay (NCATS)
